The source of these data is the supplement of paper PMC10498489.

Out of some 2,300 compounds screened, about 330 (14%) showed activity.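 Rule for the calls: active = median modified Z-score above 1.96; inactive = 1.96 or below.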 These entries were drawn from the full list.

In this assay the test system is HepG2 Srxn1-GFP reporter cells (+30 nM CDDO-Me). Kind of assay: Srxn1-GFP intensity median modified Z-score relative to plate median; higher = stronger NRF2 / oxidative stress reporter activation, active = hit call of the paper. The following applies: 10 µM; exposure time: 24h. An outline of the steps:
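Each value is the replicate median of a per-plate modified Z-score for GFP intensity in HepG2 Srxn1-GFP BAC reporter cells. The cells (20,000 per well, 96-well plates, three replicate plates) received compound at 10 μM together with an NRF2 activator at 30 nM for 24 h, in ≤0.1% DMSO. Cytoplasmic GFP was quantified per cell from confocal images of formaldehyde-fixed, Hoechst-stained cells, leaving out images with fewer than 100 cells, and scaling used 1.4826 × median absolute deviation.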
On to `O=C(Nc1ccc(Br)cc1Cl)c1cc(Cl)ccc1O`, for which the “Srxn1-GFP intensity median modified Z-score” value was 0.489 (inactive).

As to `CC(C)c1ccc2oc3[nH]c(=N)c(C(=O)O)cc3c(=O)c2c1` [euspeclibcmpd492], the “Srxn1-GFP intensity median modified Z-score” value is 1.12 (inactive).

`COc1ccc(-c2coc3c4c(c(CC=C(C)C)c(OC)c3c2=O)OC(C)(C)C=C4)cc1OC` [euspeclibcmpd2197]: the “Srxn1-GFP intensity median modified Z-score” value was -0.274 (inactive).

Regarding `COC(=O)/C=C/C(C)=C/C=C/C(C)=C/C=C/C=C(C)/C=C/C=C(C)/C=C/C(=O)O` [euspeclibcmpd2376], the “Srxn1-GFP intensity median modified Z-score” value was -0.19 (inactive).

In the case of `CC(C)N1CCN(c2ccc(OC[C@H]3CO[C@](Cn4cncn4)(c4ccc(Cl)cc4Cl)O3)cc2)CC1` [euspeclibcmpd617], the “Srxn1-GFP intensity median modified Z-score” value is 1.6 (inactive).

Turning to `CONC(=O)c1cc(-c2ccccc2)nc2ccccc12`, the “Srxn1-GFP intensity median modified Z-score” value is 1.04 (inactive).

Turning to `O=C1CC(=O)c2ccccc2C1=O` [euspeclibcmpd1562], the “Srxn1-GFP intensity median modified Z-score” value is 9.54 (active).

In the case of `C[C@@H]1CC[C@H]2[C@@H](C)C(O)O[C@@H]3O[C@]4(C)CC[C@@H]1[C@]32OO4` (stereo partly drawn) [euspeclibcmpd1251], the “Srxn1-GFP intensity median modified Z-score” value is 3.33 (active).

With `O=C1/C(=C\c2cccs2)CC/C1=C\c1cccs1`, the “Srxn1-GFP intensity median modified Z-score” value was 2.51 (active).

With `CC(=O)O[C@H]1CC2CCC3C(CC[C@@]4(C)C3C[C@H]([N+]3(C)CCCCC3)[C@@H]4OC(C)=O)[C@@]2(C)C[C@@H]1N1CCCCC1` (stereo partly drawn) [euspeclibcmpd853], the “Srxn1-GFP intensity median modified Z-score” value was -0.182 (inactive).

For the molecule `CC(O)=NO` [euspeclibcmpd970], the “Srxn1-GFP intensity median modified Z-score” value is -0.0555 (inactive).

Consider `CCOC(=O)C(CCc1ccccc1)NC1CCc2ccccc2N(CC(=O)O)C1=O` (stereo not drawn) [euspeclibcmpd912], for which the “Srxn1-GFP intensity median modified Z-score” value was 3.02 (active).

On to `CCCCCCCCCCCCCCCCC(C(=O)O)C(O)(CC(=O)O)C(=O)O` (stereo not drawn) [euspeclibcmpd1735], for which the “Srxn1-GFP intensity median modified Z-score” value was 3.83 (active).

As for `C=C1CC[C@H](O)C/C1=C/C=C1\CCC[C@]2(C)C([C@H](C)/C=C/[C@H](C)C(C)C)CC[C@@H]12` (stereo partly drawn) [euspeclibcmpd112], the “Srxn1-GFP intensity median modified Z-score” value was 2.55 (active).

Consider `C[C@H](CC(=O)C1OC1(C)C)[C@@H]1C(=O)C[C@@]2(C)C3=CCC4C(C)(C)[C@@H](O[C@@H]5OC[C@@H](O)[C@H](O)[C@H]5O)CC[C@@]45C[C@@]35[C@@H](O)C[C@]12C` (stereo partly drawn) [euspeclibcmpd2331], for which the “Srxn1-GFP intensity median modified Z-score” value is 0.374 (inactive).

`O=C(O)CCCCCCCC(O)C(O)CCCCCCO` (stereo not drawn) [euspeclibcmpd1577]: the “Srxn1-GFP intensity median modified Z-score” value was -0.245 (inactive).

Turning to `CC1CCC2[C@@]3(C)C=CC(=O)C(C)(C)C3CC3OC(=O)C(=O)C1[C@]32C` (stereo partly drawn) [euspeclibcmpd1535], the “Srxn1-GFP intensity median modified Z-score” value is 9.38 (active).

For `CC(C)Cn1c(=O)n(C)c(=O)c2nc[nH]c21` [euspeclibcmpd2061], the “Srxn1-GFP intensity median modified Z-score” value was 0.0284 (inactive).

Consider `CN1C(=O)OC(C)(C)C1=O` [euspeclibcmpd801], for which the “Srxn1-GFP intensity median modified Z-score” value was -0.117 (inactive).

Consider `Cc1cnc(C(=O)O)c[n+]1[O-]` [euspeclibcmpd1196], for which the “Srxn1-GFP intensity median modified Z-score” value is -0.419 (inactive).

Take `Cc1c(NS(=O)(=O)C(C)C)c(=O)n(-c2ccccc2)n1C`: the “Srxn1-GFP intensity median modified Z-score” value is 1.19 (inactive).

With `C=CC[C@]1(O)CCC2C3=C(C=C[C@@]21C)C1=C(CC3)CC(=O)CC1` (stereo partly drawn) [euspeclibcmpd848], the “Srxn1-GFP intensity median modified Z-score” value is 0.704 (inactive).

For `c1ccc(C2CN3CCSC3=N2)cc1` (stereo not drawn) [euspeclibcmpd2122], the “Srxn1-GFP intensity median modified Z-score” value is 1.03 (inactive).

Turning to `C#C[C@]1(O)CCC2C3CCc4cc(O)ccc4C3CC[C@@]21C` (stereo partly drawn) [euspeclibcmpd121], the “Srxn1-GFP intensity median modified Z-score” value was 0.17 (inactive).

Consider `COc1cc(OC)c2c(OC)c(-c3ccc4c(c3)OCO4)c(=O)oc2c1` [euspeclibcmpd2227], for which the “Srxn1-GFP intensity median modified Z-score” value is 2.22 (active).

Turning to `CN[C@@H]1[C@@H](O[C@H]2O[C@H](CO)[C@@H](N)[C@H](O)[C@H]2O)O[C@H]2C[C@@H](N)[C@H](O[C@H]3[C@H](O)[C@@H](O)[C@H](N)C[C@@H]3N)O[C@@H]2[C@@H]1O` [euspeclibcmpd2180], the “Srxn1-GFP intensity median modified Z-score” value is -0.708 (inactive).

`CC(=O)OCC(OC(C)=O)C(OC(C)=O)C(OC(C)=O)C(OC(C)=O)C(COC(C)=O)OC(C)=O` (stereo not drawn) [euspeclibcmpd1364]: the “Srxn1-GFP intensity median modified Z-score” value was -0.434 (inactive).

For the molecule `CC(=O)OC1CCC23CC1(C)CCC2C(C)(C)CC3OC(C)=O` (stereo not drawn) [euspeclibcmpd1983], the “Srxn1-GFP intensity median modified Z-score” value is 0.679 (inactive).

In the case of `COCCCOc1cc(C[C@@H](C[C@H](N)[C@@H](O)CC(C(=O)NCC(C)(C)C(N)=O)C(C)C)C(C)C)ccc1OC` (stereo partly drawn) [euspeclibcmpd873], the “Srxn1-GFP intensity median modified Z-score” value is 0.194 (inactive).

With `O=c1cc(-c2ccccc2O)oc2cc(O)ccc12` [euspeclibcmpd1982], the “Srxn1-GFP intensity median modified Z-score” value is -0.161 (inactive).

In the case of `N#CCOC(=O)c1cc(-c2ccccc2)nc2ccccc12`, the “Srxn1-GFP intensity median modified Z-score” value was 1.25 (inactive).

As for `NC[C@@H]1CC[C@@H](N)[C@@H](O[C@H]2[C@H](O)[C@@H](O[C@H]3O[C@H](CO)[C@@H](O)[C@H](N)[C@H]3O)[C@H](N)C[C@@H]2N)O1` [euspeclibcmpd1045], the “Srxn1-GFP intensity median modified Z-score” value is -0.0322 (inactive).

Consider `c1ccc2[nH]c(-c3cscn3)nc2c1` [euspeclibcmpd291], for which the “Srxn1-GFP intensity median modified Z-score” value was -0.321 (inactive).

As for `CC(C)=CCCC(C)C1CC[C@@]2(C)C3=C(CC[C@]12C)C1(C)CC[C@H](O)C(C)(C)C1CC3` (stereo partly drawn) [euspeclibcmpd2336], the “Srxn1-GFP intensity median modified Z-score” value is 0.013 (inactive).

For the molecule `CC(=O)O[C@H]1CC[C@@]2(C)C(=CCC3C2CC[C@@]2(C)C3CC[C@@H]2C(C)CCCC(C)C)C1` (stereo partly drawn) [euspeclibcmpd2217], the “Srxn1-GFP intensity median modified Z-score” value is -0.115 (inactive).

Consider `CC=C(C1=CC(=O)C(OC)=CC1=O)c1ccc(OC)cc1` [euspeclibcmpd1441], for which the “Srxn1-GFP intensity median modified Z-score” value was 5.77 (active).

Turning to `CC(=O)N[C@H]1[C@H]([C@H](O)[C@H](O)CO)O[C@](O)(C(=O)O)C[C@@H]1O` [euspeclibcmpd2223], the “Srxn1-GFP intensity median modified Z-score” value was -0.0326 (inactive).

`CCC(C)C1NC(=O)C(CCNCS(=O)(=O)O)NC(=O)C(NC(=O)C(CCNCS(=O)(=O)O)NC(=O)C(NC(=O)C(CCNCS(=O)(=O)O)NC(=O)CCCCC(C)C)C(C)O)CCNC(=O)C(C(C)O)NC(=O)C(CCNCS(=O)(=O)O)NC(=O)C(CCNCS(=O)(=O)O)NC(=O)C(C(C)CC)NC1=O` (stereo not drawn) [euspeclibcmpd2131]: the “Srxn1-GFP intensity median modified Z-score” value is 0.0847 (inactive).

In the case of `Cc1cccc(N=c2cc[nH]cc2S(=O)(=O)NC(=O)NC(C)C)c1` [euspeclibcmpd2184], the “Srxn1-GFP intensity median modified Z-score” value is 0 (inactive).

As for `N=c1[nH]c2c(c(=O)[nH]1)N(C=O)C(CNc1ccc(C(=O)NC(CCC(=O)O)C(=O)O)cc1)CN2` (stereo not drawn) [euspeclibcmpd2313], the “Srxn1-GFP intensity median modified Z-score” value is -0.0509 (inactive).

`COc1c(-c2ccccc2)oc2cc(O)cc(O)c2c1=O` [euspeclibcmpd2295]: the “Srxn1-GFP intensity median modified Z-score” value was -0.0938 (inactive).

Turning to `CC(C)Cn1c(=O)n(C)c(=O)c2nc[nH]c21` [euspeclibcmpd1808], the “Srxn1-GFP intensity median modified Z-score” value is 11.6 (active).

For the molecule `CC1(C)[C@@H]2CC[C@]1(C)C(=O)C2` [euspeclibcmpd42], the “Srxn1-GFP intensity median modified Z-score” value is -0.12 (inactive).
